Measured values published in PubChem BioAssay (EPA / NIEHS).
Calls of active or inactive are those of the source. The calls were made as follows: active = hit-call score of the fitted dose curve at least 0.9, where 1 is the maximum; inactive = score below 0.9.

Experiments:
[1] = read-out: TIMP metallopeptidase inhibitor 1 (TIMP1), TIMP1 (gene 7076); assay: BSK_hDFCGF_TIMP1: BioMAP Diversity Plus: hDFCGF Assay for TIMP metallopeptidase inhibitor 1 (TIMP1) Biomarker Activity (AID 2283062); conditions: primary human foreskin fibroblasts; actives raise or lower the signal
How it was run: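 Primary human foreskin fibroblasts in the hDFCGF system were dosed with compound for 24 h, then TIMP-1 was measured by ELISA. Activity was fitted bidirectionally relative to DMSO control; parallel SRB staining assessed cytotoxicity.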

[2] = read-out: Monokine induced gamma interferon (MIG), CXCL9 (gene 4283); assay: BSK_hDFCGF_MIG: BioMAP Diversity Plus: hDFCGF Assay for Monokine induced gamma interferon (MIG) Biomarker Activity (AID 2283063); conditions: primary human foreskin fibroblasts; actives raise or lower the signal
How it was run: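 ELISA read-out of MIG from primary human dermal fibroblasts 24 h post-dosing. Gain or loss of signal fitted bidirectionally, DMSO as baseline.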

[3] = read-out: Matrix Metallopeptidase 1 (MMP1), MMP1 (gene 4312); assay: BSK_hDFCGF_MMP1: BioMAP Diversity Plus: hDFCGF Assay for Matrix Metallopeptidase 1 (MMP1) Biomarker Activity (AID 2283064); conditions: primary human foreskin fibroblasts; actives raise or lower the signal
How it was run: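 hDFCGF primary fibroblasts (human foreskin); chemical added; 24 h; MMP1 by ELISA; bidirectional fit vs DMSO.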

[4] = read-out: Vascular cell adhesion molecule 1 (VCAM1), VCAM1 (gene 7412); assay: BSK_hDFCGF_VCAM1: BioMAP Diversity Plus: hDFCGF Assay for Vascular cell adhesion molecule 1 (VCAM1) Biomarker Activity (AID 2283065); conditions: primary human foreskin fibroblasts; actives raise or lower the signal
How it was run: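 Primary human foreskin fibroblasts (hDFCGF system) were dosed with chemical and VCAM-1 was measured by ELISA 24 h later. Bidirectional curve fitting used DMSO as negative control and activity baseline.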

[5] = read-out: Plasminogen activator inhibitor-1 (PAI1), SERPINE1 (gene 5054); assay: BSK_hDFCGF_PAI1: BioMAP Diversity Plus: hDFCGF Assay for Plasminogen activator inhibitor-1 (PAI1) Biomarker Activity (AID 2283066); conditions: primary human foreskin fibroblasts; actives raise or lower the signal
How it was run: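 Primary dermal fibroblasts (human foreskin), hDFCGF system; compound 24 h; PAI-1 by ELISA; bidirectional fit vs DMSO control.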

[6] = read-out: Intercellular Adhesion Molecule 1 (ICAM1), ICAM1 (gene 3383); assay: BSK_KF3CT_ICAM1: BioMAP Diversity Plus: KF3CT Assay for Intercellular Adhesion Molecule 1 (ICAM1) Biomarker Activity (AID 2283067); conditions: primary human keratinocytes with fibroblasts; actives raise or lower the signal
How it was run: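 Human keratinocyte plus foreskin fibroblast primary co-culture was exposed to chemical for 24 h. ICAM-1 was then quantified by ELISA, and the data were fit bidirectionally against DMSO as the negative control and baseline.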

[7] = read-out: Interferon-gamma inducible Protein 10 (IP10), CXCL10 (gene 3627); assay: BSK_KF3CT_IP10: BioMAP Diversity Plus: KF3CT Assay for Interferon-gamma inducible Protein 10 (IP10) Biomarker Activity (AID 2283068); conditions: primary human keratinocytes with fibroblasts; actives raise or lower the signal
How it was run: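 Human keratinocyte plus foreskin fibroblast primary co-culture exposed to test chemical for 24 h; IP-10 measured by ELISA. Concentration-response fitted bidirectionally against DMSO control as baseline.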

[8] = BSK_KF3CT_SRB: Viability Assessment in the BioMAP Diversity Plus: KF3CT Assay (AID 2283069); conditions: primary human keratinocytes with fibroblasts;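 also: total protein by sulforhodamine B staining as a cytotoxicity measure; read 24 h after compound addition; fitted for both signal gain and loss against DMSO baseline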
How it was run: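 Keratinocytes co-cultured with foreskin fibroblasts (human primary); chemical added, 24 h; fix 10% TCA, stain 0.1% SRB, A560. Bidirectional fit vs DMSO.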

[9] = read-out: Interleukin-1 alpha (IL1a), IL1A (gene 3552); assay: BSK_KF3CT_IL1a: BioMAP Diversity Plus: KF3CT Assay for Interleukin-1 alpha (IL1a) Biomarker Activity (AID 2283070); conditions: primary human keratinocytes with fibroblasts; actives raise or lower the signal
How it was run: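 Chemicals were dosed onto co-cultured human keratinocytes and foreskin fibroblasts, IL-1a was quantified by ELISA at 24 h, and activity was fitted in both directions relative to DMSO controls.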

[10] = read-out: TIMP metallopeptidase inhibitor 2 (TIMP2), TIMP2 (gene 7077); assay: BSK_KF3CT_TIMP2: BioMAP Diversity Plus: KF3CT Assay for TIMP metallopeptidase inhibitor 2 (TIMP2) Biomarker Activity (AID 2283071); conditions: primary human keratinocytes with fibroblasts; actives raise or lower the signal
How it was run: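 Cells: human keratinocytes co-cultured with foreskin fibroblasts. Treat with chemical, 24 h. Measure TIMP-2 by ELISA; fit curves bidirectionally vs DMSO baseline.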

[11] = read-out: Transforming growth factor beta 1 (TGFb1), TGFB1 (gene 7040); assay: BSK_KF3CT_TGFb1: BioMAP Diversity Plus: KF3CT Assay for Transforming growth factor beta 1 (TGFb1) Biomarker Activity (AID 2283072); conditions: primary human keratinocytes with fibroblasts; actives raise or lower the signal
How it was run: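 Primary human skin cells (keratinocytes, foreskin fibroblasts) were co-cultured, exposed to test chemical and sampled at 24 h. TGF-b1 levels were measured by ELISA and fitted bidirectionally relative to DMSO.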

[12] = read-out: C-C motif chemokine 2 (Homo sapiens) (UniProt P13500); assay: BSK_KF3CT_MCP1: BioMAP Diversity Plus: KF3CT Assay for Monocyte Chemoattractant Protein 1 (MCP1/CCL2) Biomarker Activity (AID 2283073); conditions: primary human keratinocytes with fibroblasts; actives raise or lower the signal
How it was run: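 Human keratinocyte plus foreskin fibroblast primary co-culture exposed to chemical for 24 h. MCP-1 levels measured by ELISA. Bidirectional curve fitting relative to DMSO negative control as baseline.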

[13] = read-out: Matrix Metallopeptidase 9 (MMP9), MMP9 (gene 4318); assay: BSK_KF3CT_MMP9: BioMAP Diversity Plus: KF3CT Assay for Matrix Metallopeptidase 9 (MMP9) Biomarker Activity (AID 2283074); conditions: primary human keratinocytes with fibroblasts; actives raise or lower the signal
How it was run: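 Human keratinocyte/foreskin fibroblast co-culture; compound added; 24 h; MMP-9 by ELISA; bidirectional fit vs DMSO baseline.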

[14] = read-out: urokinase plasminogen activator (uPA), PLAU (gene 5328); assay: BSK_KF3CT_uPA: BioMAP Diversity Plus: KF3CT Assay for urokinase plasminogen activator (uPA) Biomarker Activity (AID 2283075); conditions: primary human keratinocytes with fibroblasts; actives raise or lower the signal
How it was run: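 ELISA readout of uPA, analyzed for signal gain or loss relative to DMSO, from a human primary keratinocyte–foreskin fibroblast co-culture measured 24 h after chemical treatment.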

CD40, CD40 (gene 958) = assay: BSK_LPS_CD40: BioMAP Diversity Plus: LPS Assay for CD40 Biomarker Activity (AID 2283076); conditions: primary human HUVEC with PBMC; actives raise or lower the signal
How it was run: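 Primary human umbilical vein endothelial cells co-cultured with peripheral blood mononuclear cells, LPS-stimulated, were dosed with chemical and read 24 h later. CD40 levels were measured by ELISA and fitted bidirectionally against DMSO as negative control and baseline.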

[15] = read-out: E-selectin (Homo sapiens) (UniProt P16581); assay: BSK_LPS_Eselectin: BioMAP Diversity Plus: LPS Assay for Eselectin Biomarker Activity (AID 2283077); conditions: primary human HUVEC with PBMC; actives raise or lower the signal
How it was run: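 Human umbilical vein endothelial cells co-cultured with peripheral blood mononuclear cells under LPS stimulation; E-selectin measured by ELISA 24 h after chemical dosing. Activity fitted bidirectionally against DMSO as negative control and baseline.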

[16] = read-out: Interleukin-8 (IL8), CXCL8 (gene 3576); assay: BSK_LPS_IL8: BioMAP Diversity Plus: LPS Assay for Interleukin-8 (IL8) Biomarker Activity (AID 2283078); conditions: primary human HUVEC with PBMC; actives raise or lower the signal
How it was run: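 Human umbilical vein endothelial cells co-cultured with PBMC were stimulated with LPS; IL-8 levels were measured by ELISA 24 h after chemical dosing. Activity was fitted bidirectionally against DMSO as negative control and baseline.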

[17] = BSK_LPS_SRB: Viability Assessment in the BioMAP Diversity Plus: LPS Assay (AID 2283079); conditions: primary human HUVEC with PBMC;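 also: total protein by sulforhodamine B absorbance as a cytotoxicity measure; measured one day after compound addition; fitted in both directions against DMSO so loss or gain of signal counts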
How it was run: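 Human umbilical vein endothelial cells co-cultured with PBMC (LPS system) were dosed for 24 h. Total protein was stained with 0.1% sulforhodamine B after 10% TCA fixation, read at 560 nm, and fitted bidirectionally against DMSO baseline.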

[18] = read-out: Interleukin-1 alpha (IL1a), IL1A (gene 3552); assay: BSK_LPS_IL1a: BioMAP Diversity Plus: LPS Assay for Interleukin-1 alpha (IL1a) Biomarker Activity (AID 2283080); conditions: primary human HUVEC with PBMC; actives raise or lower the signal
How it was run: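 Human umbilical vein endothelial cells co-cultured with peripheral blood mononuclear cells were LPS-stimulated and exposed to test chemicals for 24 h. IL-1 alpha was quantified by ELISA, with bidirectional curve fitting against DMSO as the negative control and baseline.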

[19] = read-out: Monocyte Chemoattractant Protein-1 (MCP1), CCL2 (gene 6347); assay: BSK_LPS_MCP1: BioMAP Diversity Plus: LPS Assay for Monocyte Chemoattractant Protein-1 (MCP1) Biomarker Activity (AID 2283081); conditions: primary human HUVEC with PBMC; actives raise or lower the signal
How it was run: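 HUVEC plus PBMC co-culture (human primary cells, LPS system) exposed to test chemical for 24 h; MCP-1 measured by ELISA. Bidirectional curve fitting against DMSO baseline; parallel SRB total-protein staining flags overt cytotoxicity.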

Measured: outcome

Sequence of E-selectin (Homo sapiens) (P16581 whole entry, looked up): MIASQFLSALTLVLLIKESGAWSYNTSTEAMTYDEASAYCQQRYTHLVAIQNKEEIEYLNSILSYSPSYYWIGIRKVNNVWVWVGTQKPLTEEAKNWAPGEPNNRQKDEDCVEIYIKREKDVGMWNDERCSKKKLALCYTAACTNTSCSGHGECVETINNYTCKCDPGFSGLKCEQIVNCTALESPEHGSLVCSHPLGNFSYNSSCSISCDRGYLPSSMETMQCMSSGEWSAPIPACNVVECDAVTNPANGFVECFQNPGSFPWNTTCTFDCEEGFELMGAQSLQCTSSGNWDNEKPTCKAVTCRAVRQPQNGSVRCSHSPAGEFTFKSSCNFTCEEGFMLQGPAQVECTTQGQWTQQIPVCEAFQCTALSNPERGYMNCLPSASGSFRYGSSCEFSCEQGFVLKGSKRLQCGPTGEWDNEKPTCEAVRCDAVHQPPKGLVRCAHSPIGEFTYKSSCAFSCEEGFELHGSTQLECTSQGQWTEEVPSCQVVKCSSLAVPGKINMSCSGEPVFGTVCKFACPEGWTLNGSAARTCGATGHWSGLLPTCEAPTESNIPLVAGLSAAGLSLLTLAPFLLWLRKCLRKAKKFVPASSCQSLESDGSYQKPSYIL

CC(C)CCCCCCOC(=O)c1ccc(C(=O)OCCCCCCC(C)C)c(C(=O)OCCCCCCC(C)C)c1
inactive: all assays above

CC(C)=CCC/C(C)=C/CO
inactive: all assays above

CCNc1ccccc1
inactive: all assays above
